# Compound activity (PubChem BioAssay)
# PfHsp90 yeast 2 – growth inhibition of PfHsp90-expressing yeast, primary screen, antimalarial PfHsp90 inhibitor project, S. cerevisiae, BacTiter-Glo luminescence, single point, set 2; AID 504621, 2011; 0.32% of 310,000 active; inhibition, % at 9.4 µM; BacTiter-Glo ATP, 48 h; yeast lacking PDR1 and PDR3 efflux regulators;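 active = every replicate shows inhibition above about 80%, whatever the replicate mean, limit read from the data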;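 note: 0% = DMSO neutral controls and 100% = 20 µM radicicol positive controls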
# MITF TRPM1 HTS – activators of MITF-driven TRPM1 promoter reporter, primary screen, cell-based, SK-MEL-5, luciferase, single point. SK-MEL-5 TRPM1-promoter luciferase, 24 h; % of positive control, neutral wells = 0. activation, % at 12.5 µM. 0.75% of 300,000 active. AID 588334, 2011;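 active = mean activation of at least 80% with every replicate also reaching 80%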;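 note: 0% = neutral control wells and 100% = parthenolide positive control wells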
# N-glyco inh – increase of ERlucT glycosylation luciferase signal, primary screen, N-linked glycosylation inhibitor project, D54 ERlucT cells, luminescence, set 2; D54 ERlucT glycosylation luciferase reporter, 24 h; percent of 100 nM tunicamycin response; AID 588692, 2011; 0.23% of 360,000 active; reporter increase, % at 12.5 µM;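 active = mean luciferase reporter signal, scaled so untreated is 0 and the glycosylation-blocking control 100, at or above a set limit in every replicate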;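 note: luciferase carries N-glycosylation sites so blocking glycosylation raises the light; 0% = median of neutral control wells and 100% = median of 100 nM tunicamycin wells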
# Vif inh – HIV Vif self-association inhibitors, primary screen, imaging, HEK293T, single point; HEK293T cells, Vif self-association by quenched fluorescence, 24 h; inhibition, % at 7.49 µM; 0.35% of 340,000 active; AID 602346, 2012; in the data active = inhibition above about 50%, passing the limit was not always enough
# esBAF inh – Bmi1 luciferase reporter increase in mESCs, primary screen, esBAF inhibitor project, mouse ES cells, Bmi1 luciferase knock-in, single point. 24 h; 100% = twice the neutral-well signal. reporter increase, % at 12.5 µM. 2% of 350,000 active. AID 602393, 2012; in the data active = activation above about 40%;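 note: 0% = median of the plate's neutral control wells and 100% = double that signal; a rise in the Bmi1 reporter signal indicates esBAF inhibition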
# Wnt act – Wnt/beta-catenin pathway activators, primary screen, cell-based, plate reader, single point. Wnt/beta-catenin reporter cell assay, activator. activation, % at 9.35 µM. 1.2% of 300,000 active; in the data active = activation above about 30%, passing the limit was not always enough;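 note: 0% = neutral control wells and 100% = positive control wells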
# * marks the source's active call; other numbers are inactive results; ? = inconclusive; nt = not tested or not shown. Only some compounds are listed: those with a hit (about 3% of all), similar ones and a draw of the others.
SMILES,PfHsp90 yeast 2,MITF TRPM1 HTS,N-glyco inh,Vif inh,esBAF inh,Wnt act
COc1ccc(-c2ccc3c(c2)[C@@H]2[C@@H](CCN2C(=O)c2cnccn2)[C@@H](CO)N3)cc1,nt,nt,nt,nt,-1,nt
O=C(CSc1nnc(-c2ccccn2)o1)Nc1cccc(Cl)c1,15,nt,-1,2,65*,-2
COC(=O)N=Nc1c(O)[nH]c2ccc(Br)cc12,1,-12,9,-5,-15,53*
Cc1cc(C)c2c(c1)/C(=N/NC(=S)Nc1ccc(F)cc1)CCC2,-12,-12,2,0,5,2
O=C(O)C(Cc1c[nH]c2ccccc12)NS(=O)(=O)c1cccc2nsnc12 (stereo unspecified),-3,-12,1,3,nt,-5
Clc1cccc(Nc2nc(-c3cccnc3)cs2)c1,0,43,2,-5,78*,0
CCCCCCC#Cc1ccc2c(c1)COc1c3ccccc3nn1-2,-1,84*,-4,-2,40,19
Cc1nc(SCC(=O)O)c2oc3ccccc3c2n1,10,nt,2,3,-4,-4
COc1ccc(Nc2cc3n(c(=O)n2)CCc2cc(OC)c(OC)cc2-3)cc1,0,41,1,nt,11,0
COc1ccc(-c2nc3n(c2C)Cc2ccccc2-3)cc1,12,nt,-6,-2,nt,46*
CC(C)(C)OC(=O)N1CCC[C@H]1c1nnc(SCC(=O)Nc2ccc(Br)cc2)o1,-10,nt,-1,6,nt,-2
O=S(=O)(Cc1ccccc1)NCC[C@H]1CC[C@H](NS(=O)(=O)c2ccc(F)cc2)[C@H](CO)O1,nt,nt,nt,nt,2,nt
Cc1nn(CC(=O)Nc2ccccc2)c(=O)c2ccccc12,-6,5,1,13,0,-5
OCCOCCn1c(C2CCCN2c2nc(-c3ccc(F)cc3)cs2)nc2cc(Cl)c(Cl)cc21 (stereo unspecified),110*,-10,2,nt,11,-6
CCc1ccc(NC(=O)CCc2nnc3ccc(N4CCCC4)nn23)cc1,6,5,3,1,3,4
Brc1ccc(-c2nnc(Cc3ccccc3)o2)cc1,nt,nt,-4,3,nt,25
COc1cc(Cl)ccc1OCc1cc(C(=O)N2C[C@H]3CC[C@H]2C3)no1,-53,55,0,-7,63*,-1
Nc1c(C(=O)N/N=C/c2cccnc2)cnn1-c1ccccc1,-3,31,-5,-5,nt,20
CCOCC(=O)Nc1c(C(=O)Nc2ccc3c(c2)OCCO3)oc2ccccc12,-5,95*,-4,-9,nt,15
Cc1cc(C)cc(NC(=O)CCc2c(C)nn(-c3ccc(N4CCCCC4)nn3)c2C)c1,-4,?,-3,-6,68*,16
O=C(Nc1ccccc1)c1ccc(-c2ccccc2)s1,8,85*,-8,7,nt,5
Cc1cc(C(=O)CS(=O)(=O)c2ccccc2)cc(C)c1O,-6,29,2,-3,32,3
C=CCOC(=O)/C(=C\c1cccc2ccccc12)NC(=O)c1ccccc1,-3,26,0,1,56*,nt
Cc1ccc(Nc2nc(=O)[nH]nc2C)cc1,-9,1,2,nt,2,nt
N#C/C(=C/c1ccc(N2CCCCC2)cc1)c1cccc(F)c1,-3,21,-2,-10,66*,33*
SMILES,PfHsp90 yeast 2,MITF TRPM1 HTS,N-glyco inh,Vif inh,esBAF inh,Wnt act
O=C(Nc1ccc2oc(Cc3ccc(Cl)cc3)nc2c1)c1cccnc1,-17,-6,-1,-9,-5,nt
COc1ccc(C(=O)CSc2nccn2C)cc1,-21,79,-2,9,42*,17
COCCSc1nnc(NS(=O)(=O)c2ccccc2)s1,-4,6,0,56*,2,1
O=C(CCN1C(=O)/C(=C\c2ccccc2)SC1=S)N1CCCCC1,19,9,56*,22,0,-2
COc1ccc(Cn2c(-c3ccc(Br)cc3)c[n+]3ccccc23)cc1,8,-14,-3,-3,-16,58*
O=C(NC1CCCCC1)[C@@H]1CC=C[C@@H]2CCN(C3CCCCC3)C(=O)[C@@H]21,13,2,-2,53*,-2,-3
CCOc1cc(/C=C2\C(=O)N(CCC#N)N=C2C)ccc1OCC(N)=O,-78,-5,0,13,nt,0
COc1ccc(OCCCC(=O)Nc2cccnc2)cc1,-23,-1,0,-1,nt,nt
COc1ccccc1NC(=S)Nc1ccccn1,-14,3,0,-2,nt,nt
CN(CC1COc2ccccc2O1)C(=O)c1ccc(N(C)C)cc1 (stereo unspecified),-31,0,0,-6,nt,4
COc1cccc(CN2[C@H](CO)[C@@H]3c4ccccc4N(C(=O)CC(F)(F)F)C[C@@H]32)c1,nt,nt,nt,nt,4,nt
COc1cccc(OC)c1C(=O)NC(=O)Nc1c(C)cccc1C,-17,-3,-2,-16,-9,-2
CC(=O)c1cccc(S(=O)(=O)Nc2ccccc2N2CCOCC2)c1,4,2,1,-5,6,-2
Cc1cc[n+](CC(=O)c2cccc([N+](=O)[O-])c2)c2ccccc12,18,nt,8,6,-8,-5
Cc1cccc(-n2ncc3c(N4CCC(C)CC4)ncnc32)c1,6,49,-11,-6,10,38*
CC(C)(C)C(=O)Nc1nc2cc3c(cc2s1)OCO3,26,?,-6,-1,29,42*
COc1ccc(CN(C)C[C@@H]2OCCCC[C@@H](C)Oc3ccc(NC(=O)NC4CCCCC4)cc3C(=O)N([C@H](C)CO)C[C@@H]2C)cc1,nt,nt,nt,nt,3,nt
CCOC(=O)c1c(C)[nH]c(-c2csc(N)n2)c1C,-24,0,27*,112*,nt,-6
COc1ccc(C(C)=O)cc1COc1cccnc1[N+](=O)[O-],-4,-6,23,-26,nt,-4
COc1ccc(C(=O)/C=C/Nc2ccc(C)cn2)cc1OC,-16,18,-6,?,60*,nt
COc1ccc([C@H]2CC(=O)C=C(c3cccc(C#N)c3)C2)cc1,-10,22,2,-4,45*,-6
COc1ccc(-c2ccc([C@H]3[C@@H](C#N)N(C(=O)c4cccc(F)c4)[C@@H]3CO)cc2)cc1,nt,nt,nt,nt,51*,nt
CC(=O)c1cccc(NC(=S)NC(=O)c2ccc(Cl)cc2)c1,-29,97*,1,-3,nt,18
Cc1cc2nc(-c3ccc(SCc4ccccn4)nc3)[nH]c2cc1C,25,67,-2,-9,64*,?
O=C(Nc1ccccc1F)c1cc(C(=O)Nc2ccccc2F)cc([N+](=O)[O-])c1,-6,nt,5,2,1,-1
Cc1cc(=O)oc2cc(NC(=O)c3ccccc3Cl)ccc12,-2,98*,-3,-20,nt,?
